SMILES strings stand for the structures. Screen size: about 360,000 compounds; about 3,100 (0.86%) were called active.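 The calls were made as follows: active = inhibition or corrected inhibition above about 18%, plus a signal ratio from 0.5 to 1.5 (limit read from the data, passing the limit was not always enough); inactive = the rest.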 Many of the other results were omitted from the sample, so actives are more common in it than they were.

Sequence of Neuropilin-1 (Homo sapiens) (O14786 whole entry, looked up): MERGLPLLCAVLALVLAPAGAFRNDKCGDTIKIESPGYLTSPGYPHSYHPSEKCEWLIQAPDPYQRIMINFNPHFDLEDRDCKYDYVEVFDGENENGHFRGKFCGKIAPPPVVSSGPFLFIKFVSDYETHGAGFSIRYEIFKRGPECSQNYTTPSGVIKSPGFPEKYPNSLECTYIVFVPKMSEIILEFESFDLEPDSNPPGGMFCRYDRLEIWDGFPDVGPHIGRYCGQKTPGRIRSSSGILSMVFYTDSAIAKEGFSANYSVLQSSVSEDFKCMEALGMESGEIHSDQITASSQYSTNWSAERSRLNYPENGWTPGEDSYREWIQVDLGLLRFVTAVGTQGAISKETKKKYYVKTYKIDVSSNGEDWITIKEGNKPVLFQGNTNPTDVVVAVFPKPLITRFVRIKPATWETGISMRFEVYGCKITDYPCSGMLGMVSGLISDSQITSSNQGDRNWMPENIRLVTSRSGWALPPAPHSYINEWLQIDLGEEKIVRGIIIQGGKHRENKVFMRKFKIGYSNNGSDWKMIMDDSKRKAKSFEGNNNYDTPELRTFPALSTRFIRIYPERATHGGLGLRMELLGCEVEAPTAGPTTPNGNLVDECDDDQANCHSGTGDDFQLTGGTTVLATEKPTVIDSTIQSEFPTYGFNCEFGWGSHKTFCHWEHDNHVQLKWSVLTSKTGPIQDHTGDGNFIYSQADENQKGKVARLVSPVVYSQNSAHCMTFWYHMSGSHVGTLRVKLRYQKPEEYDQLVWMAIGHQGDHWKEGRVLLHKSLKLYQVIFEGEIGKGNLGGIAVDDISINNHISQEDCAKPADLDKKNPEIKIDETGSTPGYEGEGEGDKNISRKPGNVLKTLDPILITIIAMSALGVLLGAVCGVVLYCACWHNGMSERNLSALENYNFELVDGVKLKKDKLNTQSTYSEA

The experiment concerns the target Neuropilin-1 (Homo sapiens) (UniProt O14786). Briefly: NRP-1/CendR peptide interaction modulators – biochemical, fluorescence polarization, uHTS, primary screen (AID 602438). Particulars: FAM-RPARPAR peptide binding to NRP-1, fluorescence polarization; at 25 µM; hits give high values.
The term inhibition denotes the change of the read-out against control, counted positive when it falls. Consider `COc1ccc(CN2CCCC(N3CCc4ccccc4C3)C2)c(O)c1` (stereo unspecified), for which the inhibition is 5% (inactive).

Turning to `COC(CNC(=O)c1ccc2c(c1)ncn2-c1cc(C)cc(C)c1)OC`, the inhibition was -2.4% (inactive).

Take `CCOC(=O)c1csc(CCNC(=O)c2oc3c(Cl)cc(C)cc3c2C)n1`: the inhibition was 24.9% (active).

For the molecule `N#CCN(C(=O)COC(=O)C1CC2CCCC(C1)C2=O)c1ccccc1` (stereo unspecified), the inhibition is -17.5% (inactive).

Regarding `CSc1ccccc1NC(=O)c1cc(Cl)sc1Cl`, the inhibition is -5.4% (inactive).

As for `COCC1CCCN(C(=O)c2ccc3oc(C(C)C)nc3c2)C1` (stereo unspecified), the inhibition was -5.1% (inactive).

On to `CCOC(=O)c1ccc(NC(=S)N2CCN(c3ccccn3)CC2)cc1`, for which the inhibition was 11.2% (inactive).

Consider `Cc1ccc(C(=O)OCC(=O)NC(=O)Cc2ccccc2)c(O)c1`, for which the inhibition is 20.4% (active).

On to `CC1(C)C2CC[C@]3(C)C(CC=C4[C@@H]5C[C@@](C)(CO)CC[C@]5(C(=O)O)CC[C@]43C)[C@@]2(C)CC[C@@H]1O` (stereo partly specified), for which the inhibition was -11.3% (inactive).

Regarding `CC(C)Cn1cnc2c(SCc3ccc(Cl)cc3)nc(N)nc21`, the inhibition is 20.8% (active).

On to `OCC[C@H]1C[C@H](O)[C@@H](O)[C@]2(CCCCO2)O1`, for which the inhibition was 28.3% (active).

Take `COc1cc(NC(=O)COC(=O)c2ccc([N+](=O)[O-])s2)cc(OC)c1OC`: the inhibition was -5.2% (inactive).

As to `Nc1cccc(-c2cncc(N3CCN(Cc4ccccn4)CC3)n2)c1`, the inhibition was 1.6% (inactive).

For `CC1CC(C)(C)n2c(O)c(N=NC(N)=S)c3cccc1c32` (stereo unspecified), the inhibition is 6.2% (inactive).

`COc1ccc(C(=O)COC(=O)COc2ccc(C)c(C)c2)cc1`: the inhibition is 33.9% (active).

For `O=C(NCCN1CCOC1=O)C1CCC(=O)N(CCc2ccc(Cl)cc2)C1` (stereo unspecified), the inhibition was -0.8% (inactive).

As for `COc1ccc(C2CC(c3cccs3)=NN2C(=O)CSc2nnc(N)s2)cc1OC` (stereo unspecified), the inhibition is 0.7% (inactive).

`COc1ccccc1NC(=O)COC(=O)CNC(=O)C1CCCCC1`: the inhibition was 9.6% (inactive).

For the molecule `CC1CC1C(=O)OCC(=O)Nc1cccc(F)c1` (stereo unspecified), the inhibition is 5.8% (inactive).

Take `COC(=O)c1c(NC(=O)COC(=O)[C@@H](NS(=O)(=O)c2ccccc2)C(C)C)sc2c1CCC2`: the inhibition is -8.2% (inactive).

As to `CCOC(=O)Nc1sc(C(=O)N(C)C)c(C)c1C(=O)OCC`, the inhibition was 26.1% (active).

As to `CC(C)(C)S(=O)(=O)c1ccccc1-c1noc(-c2ccccc2)c1C(N)=O`, the inhibition is 42.7% (active).

As to `CCOc1ccc2c(c1)C(c1ccc(C)cc1)=NNC(c1ccc(C)cc1)=N2`, the inhibition is 5.9% (inactive).

Regarding `O=C(NCCCCO)C(F)(F)C(F)(F)C(F)(F)C(=O)NCCCCO`, the inhibition was 11.3% (inactive).

For the molecule `CCCNC(=O)c1onc(CSc2ccc(F)cc2)c1C(=O)NC(C)C`, the inhibition was 5.5% (inactive).

As for `O=C(Cc1ccccc1)Nc1cccc(C(=O)N/N=C/c2ccco2)c1`, the inhibition is -32.3% (inactive).

`Oc1ccc(-c2nncn2-c2ccccc2)cc1`: the inhibition was 2.8% (inactive).

As for `CCN(CC)c1ccc(C2C3CCCCC3(O)CCN2CC(=O)Nc2ccccc2)cc1` (stereo unspecified), the inhibition was -12.5% (inactive).

Regarding `O=C(NCC1CCCO1)c1ccccc1-c1nc(-c2ccccc2Cl)no1` (stereo unspecified), the inhibition was 8% (inactive).

In the case of `CCOC(=O)CSc1nncc2ccc(OC)c(OC)c12`, the inhibition was -16.1% (inactive).

In the case of `C=CCn1nc(-c2ccccc2)c2c(C)onc2c1=O`, the inhibition is -1.4% (inactive).

Consider `COc1ccc(N2CCN(C(=O)[C@@H](NC(=O)c3cc(OC)cc(OC)c3)C(C)C)CC2)cc1`, for which the inhibition is 4% (inactive).

For the molecule `O=C1CCC/C=C\C[C@@H](CC(=O)N(CCO)Cc2ccccc2)C(=O)NCCO1`, the inhibition is 4.9% (inactive).

For `COc1ccccc1N(CCOc1ccccc1)S(=O)(=O)c1ccccc1`, the inhibition is 26.1% (active).

`COc1ccc(Cl)cc1-c1cc(C(=O)Nc2cc(OC)c(OC)c(OC)c2)[nH]n1`: the inhibition is 5.6% (inactive).

As to `Cc1nc(N2CCCC2C(=O)O)c2oc3ccccc3c2n1` (stereo unspecified), the inhibition is 29.6% (active).

Regarding `O=C(CSc1n[nH]c(-c2cccnc2)n1)Nc1ccnc2ccccc12`, the inhibition was -6.1% (inactive).

As for `CC1=C(C(N)=O)C(c2ccc(F)cc2)n2nc(CCCO)nc2N1` (stereo unspecified), the inhibition is 6.8% (inactive).

As to `CCCn1c2ccccc2c2cnn(CC(=O)NCCCN3CCCCC3CC)c(=O)c21` (stereo unspecified), the inhibition is 29.4% (active).

On to `COc1ccc(Cl)cc1NC(=O)NCC1CCN(Cc2ccccc2F)CC1`, for which the inhibition is -1% (inactive).

For `CCOC(=O)c1c(NC(=O)COC(=O)c2ccc(S(=O)(=O)C(F)F)cc2)sc(C(=O)N(C)C)c1C`, the inhibition was -19.4% (inactive).

Consider `Nn1c(SCC(=O)NC(=O)NC2CCCC2)nnc1-c1ccccc1F`, for which the inhibition is -0.3% (inactive).

As for `O=C(OCC(=O)N1CCN(c2ccccc2)CC1)c1ccc([N+](=O)[O-])s1`, the inhibition is -3.7% (inactive).

With `O=c1[nH]c2ccccc2n1C1CCN(CCOc2ccccc2)CC1`, the inhibition was -8% (inactive).

As to `COC(=O)c1onc(-c2c(OC)cc(OC)cc2OC)c1C(=O)OC`, the inhibition is 2.6% (inactive).

Take `CN(CCCNC(=O)CN1C(=O)CC(C)(C)S(=O)(=O)c2ccccc21)C1CCCCC1`: the inhibition was 12.4% (inactive).

Turning to `O=C(CC1SC(=Nc2ccccc2F)N(CCN2CCOCC2)C1=O)Nc1ccc(F)cc1F` (stereo unspecified), the inhibition is -6.8% (inactive).

Consider `Cc1cccc(C)c1NC(=O)COC(=O)c1ccccc1O`, for which the inhibition was 6.8% (inactive).

`Cc1nc2ccc(C(=O)N(C)CC3CCCN(CCc4ccc(Cl)cc4)C3)cc2[nH]1` (stereo unspecified): the inhibition was 8.8% (inactive).

As for `CCc1ccccc1NC(=O)CN(C)S(=O)(=O)c1ccc2c(c1)c(=O)n(C)c(=O)n2C`, the inhibition is 7.6% (inactive).

For `CC(=O)Nc1ccc(NC(=O)COc2ccccc2C(=O)Nc2cccc(Cl)c2Cl)cc1`, the inhibition was 4.5% (inactive).

On to `CCC(=O)c1ccc(OC(=O)/C=C/c2cc(OC)c(OC)c(OC)c2)cc1`, for which the inhibition is 2.2% (inactive).

For the molecule `Cc1cccc(C)c1NC(=O)C(c1cccc(F)c1)N1CCN(C)CC1` (stereo unspecified), the inhibition is 1.1% (inactive).

For the molecule `C[C@@H]1CC[C@]2(O[C@@H](CCO)C[C@H](O)[C@H]2O)O1`, the inhibition is -18.9% (inactive).

Take `CCn1c(C)nc2cc(C(=O)NNS(=O)(=O)c3ccc(C)cc3C)ccc21`: the inhibition was -7% (inactive).

Regarding `CC(NC(=O)COC(=O)Cn1cc(C(F)(F)F)ccc1=O)c1ccccc1` (stereo unspecified), the inhibition is -13.9% (inactive).

Take `CCCn1nc2cc(C(=O)NCc3ccccc3)ccc2c1OCC`: the inhibition is 27% (active).

Take `Cc1cc(C(=O)Nc2ccc(C)c(S(=O)(=O)N3CCOCC3)c2)c2ccccc2n1`: the inhibition was -3.5% (inactive).

With `COc1cc(OC)cc(C(=O)N[C@H](C(=O)NNC(=O)c2ccc(Br)cc2)C(C)C)c1`, the inhibition was 22.8% (active).

With `Cc1ccccc1NC(=O)c1cc(S(=O)(=O)N2CCOCC2)cs1`, the inhibition is 15% (inactive).

For `O=C(CNC(=O)c1n[nH]c2ccccc12)Nc1cc(Cl)ccc1Cl`, the inhibition is 3.5% (inactive).

Source of the values: PubChem BioAssay AID602438 (Sanford-Burnham Center for Chemical Genomics, 2012).
